# From PubChem BioAssay
# HSF1 activator – HSF-1 activators, primary screen, NIH3T3-HGL cells, MG132 stress, luminescence, single point; hit rate 1.7% among 300,000; activation, % at 9 µM; NIH3T3-HGL HSF-1 luciferase reporter, 8 h; 100% = twice DMSO control signal;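 active = mean replicate activation of at least 50% with a set share of replicates each reaching 50%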;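 also: 0% = median of the neutral control wells and 100% = twice that signal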
# HSP90 refold inh – HSP90 inhibitors, primary screen, cell lysate, luminescence; hit rate 0.91% among 290,000; inhibition, % at 5.6 µM; Rabbit reticulocyte lysate, luciferase refolding luminescence, 3 h; Heat shock protein HSP 90 (rabbit reticulocyte lysate; luciferase refolding);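 active = inhibition above the screen-wide mean plus 3 SD, computed separately per campaign, cut at about 16% in these data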;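 also: 0% = DMSO wells and 100% = 60 µM geldanamycin wells; inhibitors lower the luminescence because luciferase stays unfolded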
# FXN GAA850 act – FXN promoter activators, primary screen, cell-based, luciferase luminescence, HEK293 lucGAA850. activation, % at 6 µM. HEK293 lucGAA850 FXN promoter luciferase reporter, 24 h; percent of 10 µM SAHA response. AID 540364, 2011. hit rate 0.56% among 360,000;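 active = activation above the average of all compounds screened plus 3 SD, cutoff fixed separately per campaign, cut at about 7.5% in these data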;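 also: 0% = DMSO wells and 100% = 10 µM SAHA wells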
# HSF1 inhib – HSF1 inhibitors in luciferase reporter cells, primary screen, cell-based, NIH3T3, luminescence | NIH3T3-HGL HSE-luciferase, MG132-induced, luminescence 8 h; stronger effect = lower value | activity change, negative = inhibition, % at 7.5 µM (by protocol) | hit rate 0.77% among 300,000;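 active = more than half of replicate wells show activity change below -50%, luminescence cut by over half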;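 also: luciferase reports HSF-1 transcriptional activity via heat shock element; 0% = median of DMSO wells and -100% = zero luminescence signal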
# AHR act – AHR activators, primary screen, cell-based, luminescence, luciferase reporter, human | AHR-responsive luciferase reporter cells | hit rate 2.5% among 320,000 | activation, % at 5 µM | AID 2796, 2010; in the data active = activation above about 47%;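 also: 0% = vehicle wells and 100% = reference agonist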
# DAX1 inh – DAX1 (NR0B1) inhibitors, primary screen, cell-based, HEK293, Gal4-DAX1, luciferase luminescence; inhibition, % at 6.75 µM; Nuclear receptor subfamily 0 group B member 1 (Homo sapiens), P51843; HEK293 Gal4-DAX1 luciferase reporter; hit rate 0.99% among 340,000;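 active = inhibition above the mean over all tested compounds plus 3 SD, cut at about 4.2% in these data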;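 also: 0% = DAX1-transfected cells with DMSO and 100% = empty-vector control cells with DMSO; inhibition shows as a rise in luminescence from relieved DAX1 repression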
# GAA30 FXN cntr – GAA30 FXN promoter activators, confirmation, counter-screen for GAA850 frataxin promoter activator project, cell-based, luminescence, HEK293, lucGAA30, triplicate; shares compounds with FXN GAA850 act; HEK293 lucGAA30 FXN promoter luciferase, 24 h; DMSO = 0%, 5 µM ipriflavone = 100%; activation, % at 6 µM; hit rate 66% among 1,900;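 active = mean activation above the mean of solvent-only control wells plus 3 SD, cut at about 22% in these data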;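 also: counterscreen of GAA850 promoter hits where activity marks nonselective or luminescence artifacts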
# GAA850 confirm – FXN GAA850 promoter activators in reporter cells, confirmation, cell-based, luminescence, HEK293 lucGAA850, triplicate; activation, % at 6 µM; HEK293 lucGAA850 FXN promoter luciferase reporter, 24 h; 100% = activation by SAHA; shares compounds with FXN GAA850 act; hit rate 86% among 1,900;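 active = mean activation above a set limit taken from the primary screen, cut at about 8% in these data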;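 also: 0% = DMSO wells and 100% = 10 µM SAHA wells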
# An asterisk follows results filed as active; nt = no result shown. This is a sample that favours compounds with a hit; in the whole collection about 5.9% have one here.
SMILES,HSF1 activator,HSP90 refold inh,FXN GAA850 act,HSF1 inhib,AHR act,DAX1 inh,GAA30 FXN cntr,GAA850 confirm
Cc1cc2nc(SCC(=O)Nc3ccccc3C(=O)O)[nH]c2cc1C,24,1,9.6*,19,20,2,62*,18*
Cc1cc2nc(-c3ccc4c(c3)CCC4)ccn2n1,35,3,6,11,0,-1,nt,nt
CSc1ccc(/C=C/C(=O)OCC(=O)NCC2CCCO2)cc1 (stereo not given),nt,nt,0,nt,0,0,nt,nt
O=C(Nc1cccc(S(=O)(=O)NC2=NCCC2)c1)c1cc(F)c(F)c(F)c1F,nt,nt,-1,nt,nt,0,nt,nt
Cc1ccccc1C1CCCN(C(=O)c2cc(COc3c(F)cccc3F)on2)C1 (stereo not given),3,3,0,0,2,-2,nt,nt
COc1ccccc1Oc1ccc(N/C=C/C(=O)c2ccco2)cc1,-28,-1,12*,-24,17,1,83*,34*
Cc1cc(=O)[nH]c(SCc2nc3ncccn3c2Br)n1,4,0,2,3,5,0,nt,nt
Cc1ccc(S(=O)(=O)N2CCN(C(=O)c3cc(C4CC4)nc4c3cnn4C(C)C)CC2)cc1,nt,nt,2,nt,1,0,nt,nt
CC1(C)Cc2c(c(-c3ccco3)nc3sc4c(NCCCO)ncnc4c23)CO1,5,2,7.7*,5,3,3,9,14*
COc1ccc2c(CC(=O)NCc3cccs3)coc2c1,9,-1,3,13,6,0,nt,nt
Cc1cccc(/C=N\Nc2cn[nH]c(=O)c2Cl)c1,24,-3,22*,27,2,3,66*,24*
COC(=O)c1ccc(CSC(=N)N)o1,-8,2,8.5*,-15,2,1,31*,13*
Cc1cccc(NC(=O)COC(=O)CN2C(=O)c3ccccc3C2=O)c1,nt,nt,0,nt,nt,0,nt,nt
O=S1(=O)N=C(Nc2ccc(N3CCOCC3)c(Cl)c2)c2ccccc21,21,-1,8.4*,11,9,2,103*,34*
Cc1cc(NC(=O)CCCS(=O)(=O)c2nc(-c3cccs3)cc(C(F)(F)F)n2)no1,205*,1,9.6*,159,3,-4,-45,-1
Cn1c(=O)c(C(=O)c2ccccc2)nc2ccccc21,23,4,1,4,12,-1,nt,nt
CCOc1cc(C(=O)NC2CC(C)(C)NC(C)(C)C2)cc(OCC)c1OCC,-4,3,2,-3,-1,2,nt,nt
Cc1oc(=O)c(NC(=O)c2ccccc2)cc1C(=O)c1ccccc1,121*,-1,8.2*,79,0,4,100*,29*
COc1ccc(OC)c(/C=N/N(C)c2ccccc2)c1,29,1,7.9*,13,-3,3,127*,43*
c1ccc2nc3c(ccc4ccccc43)cc2c1,nt,nt,7.7*,nt,nt,2,106*,37*
COc1cc(/C=N/Nc2ccnc(=O)[nH]2)ccc1O,-12,-1,7.7*,0,nt,-1,31*,7
O=C(Nc1ccc(Cl)c(Cl)c1)C1=Cc2ccccc2OC1,12,1,9.1*,21,10,0,86*,34*
Cc1ccc(C(=O)OCC(=O)Nc2cc(C(C)(C)C)no2)c(C)c1,nt,nt,0,nt,-1,1,nt,nt
COc1cc(/C=C2\Oc3cc(O)ccc3C2=O)ccc1O,14,nt,8.3*,17,1,7.4*,94*,38*
Cc1cc2nc3ccc(N(C)C)cc3nc2cc1N,13,nt,7.8*,3,11,3,119*,34*
